# Source: the supplement of paper PMC12282887
# ± gives the standard deviation of the averaged measurements.
# Assays:
# Experiment in all cases: promoter activity interaction Z-score (Lux/OD deviation from empty-vector control); higher = stronger promoter induction by the compound
# [1] = test system: E. coli BW25113 acrABp lux reporter
# Summary of the method: (§1)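 E. coli BW25113, as wild type or one of three single-gene deletion strains, carried low-copy luxCDABE promoter reporters and grew in 40 µl LB Lennox in 384-well plates at 37°C, with OD600 and luminescence read every 30 min for 12 h. Each compound was run at four 1:2 dilutions in biological duplicates, integration spanned 0–8 h for wild type and 1–9 h for deletion strains, and wells under 10% of the median growth value were dropped. The score is the Z-transformed residual of growth-normalised luminescence fitted against a control.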
# [2] = test system: E. coli BW25113 ompFp lux reporter
# Summary of the method: as §1
# [3] = test system: E. coli BW25113 robp lux reporter
# Summary of the method: as §1
# [4] = test system: E. coli BW25113 soxSp lux reporter
# Summary of the method: as §1
# [5] = test system: E. coli BW25113 tolCp lux reporter
# Summary of the method: as §1
# [6] = 18 µg/ml, genetic background: wild type
# [7] = 18 µg/ml, genetic background: ΔmarA
# [8] = 18 µg/ml, genetic background: Δrob
# [9] = 18 µg/ml, genetic background: ΔsoxS
# [10] = 36.1 µg/ml, genetic background: wild type
# [11] = 36.1 µg/ml, genetic background: ΔmarA
# [12] = 36.1 µg/ml, genetic background: Δrob
# [13] = 36.1 µg/ml, genetic background: ΔsoxS
# [14] = 72.1 µg/ml, genetic background: wild type
# [15] = 72.1 µg/ml, genetic background: ΔmarA
# [16] = 72.1 µg/ml, genetic background: Δrob
# [17] = 72.1 µg/ml, genetic background: ΔsoxS
# [18] = 144.2 µg/ml, genetic background: wild type
# [19] = 144.2 µg/ml, genetic background: ΔmarA
# [20] = 144.2 µg/ml, genetic background: Δrob
# [21] = 144.2 µg/ml, genetic background: ΔsoxS
smiles,measurement,setting,value
C[C@]12CC[C@H]3[C@@H](CCC4=CC(=O)CC[C@@]43C)[C@@H]1CC[C@@H]2O [Testosterone],promoter activity interaction Z-score,[1]; [6],-0.445 ± 0.074
same,promoter activity interaction Z-score,[1]; [7],-0.76 ± 0.16
same,promoter activity interaction Z-score,[1]; [8],-0.613 ± 0.11
same,promoter activity interaction Z-score,[1]; [9],-0.272 ± 0.23
same,promoter activity interaction Z-score,[1]; [10],-0.494 ± 0.042
same,promoter activity interaction Z-score,[1]; [11],-1.03 ± 1.1
same,promoter activity interaction Z-score,[1]; [12],-0.524 ± 0.2
same,promoter activity interaction Z-score,[1]; [13],-0.556 ± 0.063
same,promoter activity interaction Z-score,[1]; [14],-0.447 ± 0.14
same,promoter activity interaction Z-score,[1]; [15],0.264 ± 0.87
same,promoter activity interaction Z-score,[1]; [16],-0.624 ± 0.12
same,promoter activity interaction Z-score,[1]; [17],-0.489 ± 0.08
same,promoter activity interaction Z-score,[1]; [18],-0.411 ± 0.019
same,promoter activity interaction Z-score,[1]; [19],-0.669 ± 0.41
same,promoter activity interaction Z-score,[1]; [20],-0.643 ± 0.08
same,promoter activity interaction Z-score,[1]; [21],-0.295 ± 0.29
same,promoter activity interaction Z-score,[2]; [6],-0.491 ± 0.12
same,promoter activity interaction Z-score,[2]; [7],-0.598 ± 0.2
same,promoter activity interaction Z-score,[2]; [8],-0.803 ± 0.57
same,promoter activity interaction Z-score,[2]; [9],0.195 ± 0.35
same,promoter activity interaction Z-score,[2]; [10],-0.432 ± 0.41
same,promoter activity interaction Z-score,[2]; [11],-1.1 ± 0.061
same,promoter activity interaction Z-score,[2]; [12],-0.418 ± 0.62
same,promoter activity interaction Z-score,[2]; [13],-0.713 ± 0.022
same,promoter activity interaction Z-score,[2]; [14],-0.907 ± 0.16
same,promoter activity interaction Z-score,[2]; [15],-0.501 ± 0.28
same,promoter activity interaction Z-score,[2]; [16],-0.424 ± 0.42
same,promoter activity interaction Z-score,[2]; [17],-0.715 ± 0.045
same,promoter activity interaction Z-score,[2]; [18],-0.6982 ± 0.0041
same,promoter activity interaction Z-score,[2]; [19],-0.969 ± 0.097
same,promoter activity interaction Z-score,[2]; [20],-0.395 ± 0.47
same,promoter activity interaction Z-score,[2]; [21],-0.339 ± 0.32
same,promoter activity interaction Z-score,[3]; [6],-0.462 ± 0.23
same,promoter activity interaction Z-score,[3]; [7],-1.03 ± 1.1
same,promoter activity interaction Z-score,[3]; [8],-1.05 ± 0.49
same,promoter activity interaction Z-score,[3]; [9],-0.195 ± 0.39
same,promoter activity interaction Z-score,[3]; [10],-0.445 ± 0.22
same,promoter activity interaction Z-score,[3]; [11],-1.14 ± 0.019
same,promoter activity interaction Z-score,[3]; [12],-0.289 ± 0.96
same,promoter activity interaction Z-score,[3]; [13],-0.498 ± 0.64
same,promoter activity interaction Z-score,[3]; [14],-0.398 ± 0.53
same,promoter activity interaction Z-score,[3]; [15],0.148 ± 0.41
same,promoter activity interaction Z-score,[3]; [16],-0.438 ± 1
same,promoter activity interaction Z-score,[3]; [17],-0.274 ± 0.099
same,promoter activity interaction Z-score,[3]; [18],-0.102 ± 0.59
same,promoter activity interaction Z-score,[3]; [19],-0.151 ± 0.4
same,promoter activity interaction Z-score,[3]; [20],-0.428 ± 0.35
same,promoter activity interaction Z-score,[3]; [21],0.0605 ± 0.79
same,promoter activity interaction Z-score,[4]; [6],-0.254 ± 0.24
same,promoter activity interaction Z-score,[4]; [7],-0.0384 ± 0.16
same,promoter activity interaction Z-score,[4]; [8],-0.165 ± 0.23
same,promoter activity interaction Z-score,[4]; [9],-0.0975 ± 0.27
same,promoter activity interaction Z-score,[4]; [10],-0.534 ± 0.01
same,promoter activity interaction Z-score,[4]; [11],-0.3 ± 0.046
same,promoter activity interaction Z-score,[4]; [12],-0.108 ± 0.14
same,promoter activity interaction Z-score,[4]; [13],-0.463 ± 0.35
same,promoter activity interaction Z-score,[4]; [14],-0.459 ± 0.01
same,promoter activity interaction Z-score,[4]; [15],-0.148 ± 0.037
same,promoter activity interaction Z-score,[4]; [16],-0.0584 ± 0.12
same,promoter activity interaction Z-score,[4]; [17],-0.399 ± 0.15
same,promoter activity interaction Z-score,[4]; [18],-0.398 ± 0.075
same,promoter activity interaction Z-score,[4]; [19],-0.389 ± 0.044
same,promoter activity interaction Z-score,[4]; [20],-0.368 ± 0.021
same,promoter activity interaction Z-score,[4]; [21],-0.448 ± 0.076
same,promoter activity interaction Z-score,[5]; [6],0.0813 ± 0.76
same,promoter activity interaction Z-score,[5]; [7],0.0835 ± 0.37
same,promoter activity interaction Z-score,[5]; [8],-0.682 ± 0.73
same,promoter activity interaction Z-score,[5]; [9],0.781 ± 0.5
same,promoter activity interaction Z-score,[5]; [10],0.191 ± 0.092
same,promoter activity interaction Z-score,[5]; [11],-1.71 ± 0.36
same,promoter activity interaction Z-score,[5]; [12],0.34 ± 0.48
same,promoter activity interaction Z-score,[5]; [13],-0.587 ± 0.0086
same,promoter activity interaction Z-score,[5]; [14],0.0036 ± 0.71
same,promoter activity interaction Z-score,[5]; [15],-0.0511 ± 0.6
same,promoter activity interaction Z-score,[5]; [16],0.112 ± 0.27
same,promoter activity interaction Z-score,[5]; [17],0.394 ± 0.17
same,promoter activity interaction Z-score,[5]; [18],0.135 ± 0.34
same,promoter activity interaction Z-score,[5]; [19],-0.734 ± 0.57
same,promoter activity interaction Z-score,[5]; [20],0.644 ± 0.24
same,promoter activity interaction Z-score,[5]; [21],0.344 ± 0.27
